Measured values from PubChem BioAssay.
The source made the active and inactive calls.

Tests used:
[1] = system: Human papillomavirus type 1a protein E7 (residues 44-93); assay: small molecules binding HPV E7 44-93 – biochemical, small-molecule microarray, residues 44-93, 635 nm fluorescence, primary screen (AID 1108); conditions: fluorescence 635 nm, higher = more signal;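 further: E7 fragment applied at 1 µg/mL in TBST for 1 h at 4 C; score combines spot fluorescence with its signal to noise ratio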
[2] = hepatitis C replication reporter changes, two-sided – Huh7 cells, luciferase reporter, HCV replication inhibitor project, primary screen (AID 1109); conditions: Huh7 HCV replicon luciferase reporter, 48 h; higher = more signal;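 further: huh7 hepatoma cells harbouring a luciferase neomycin HCV replicon reporter; luciferase luminescence as measure of HCV replicon replication; test concentration not given here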
[3] = target: Left-right determination factor 2 (Homo sapiens) (UniProt O00292); assay: small molecules binding LEFTY2 protein – biochemical, small-molecule microarray, 635 nm fluorescence scan, primary screen (AID 1110); conditions: higher = more signal
[4] = target: Calmodulin-1 (Homo sapiens) (UniProt P0DP23); assay: small molecules binding calmodulin-1 with EGTA – biochemical, small-molecule microarray, Cy5-labelled CALM1, profiling panel (AID 1111); conditions: Cy5-CALM1 binding fluorescence, higher = more signal;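 further: labelled calmodulin applied in Tris saline Tween buffer holding calcium plus EGTA and DTT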
[5] = target: Calmodulin-1 (Homo sapiens) (UniProt P0DP23); assay: small molecules binding Ca-loaded calmodulin-1 – biochemical, small-molecule microarray, Cy5-labelled CALM1, plus calcium, artefact control for SMM control-protein annotation, profiling panel (AID 1112); conditions: Cy5-CALM1 binding fluorescence, higher = more signal;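 further: score merges spot fluorescence with signal to noise from triplicate slides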
[6] = probe aWnt5a binding to arrayed compounds – biochemical, biotinylated probe, 635/667 nm fluorescence, primary screen (AID 1113); conditions: small-molecule microarray, higher = more signal;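 further: score merges 667 nm fluorescence intensity with signal-to-noise per printed feature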
[7] = probe aShh binding to arrayed compounds – biochemical, biotinylated probe, 635/667 nm fluorescence, primary screen (AID 1114); conditions: small-molecule microarray, higher = more signal;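 further: probe is biotin-labelled aShh protein from a stem cell growth factor screen; measures binding of labelled protein to compounds printed on the slide; score merges feature fluorescence at 667 nm with signal-to-noise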
[8] = probe aNog binding to arrayed compounds – biochemical, biotinylated probe, 635/667 nm fluorescence, primary screen (AID 1115); conditions: small-molecule microarray, higher = more signal;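 further: probe is biotinylated aNog protein used at 0.15 µg/mL for 1 h at 4 C; z-score combines 667 nm fluorescence of each spot with its signal to noise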
[9] = target: Torsin-1A-interacting protein 1 (Homo sapiens) (UniProt Q5JTV8); assay: compound microarray binding of lysate hLAP1 – cell lysate, small-molecule microarray, COS7 lysate, 635/667 nm fluorescence, primary screen (AID 1116); conditions: 635 nm fluorescence, higher = more signal
[10] = target: Alpha-bungarotoxin (Bungarus multicinctus) (UniProt P60615); assay: compounds binding labelled alpha-BTX control protein – biochemical, small-molecule microarray, Alexa647 label, 635/667 nm fluorescence, artefact control for SMM control protein annotation, profiling panel (AID 1117); conditions: alpha-BTX-A647 binding fluorescence, higher = more signal
[11] = target: Albumin (Bos taurus) (UniProt P02769); assay: compounds binding labelled BSA control protein – biochemical, small-molecule microarray, Alexa647 label, 635/667 nm fluorescence, artefact control for SMM control protein annotation, profiling panel (AID 1118); conditions: BSA-A647 binding, fluorescence 635 nm, higher = more signal;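 further: score merges 667 nm emission intensity and signal-to-noise per printed compound spot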
[12] = probe aXIP binding to arrayed compounds – biochemical, NeuroSMM set, 635/667 nm fluorescence, primary screen (AID 1119); conditions: small-molecule microarray, higher = more signal, called active from +8 up or from −8 down;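 further: probe is the protein aXip251-270 applied at 1 µg/mL to compound-printed slides; binding of probe to printed compounds measured as 667 nm fluorescence plus signal to noise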
[13] = probe aNOTCH3 binding on compound microarray – biochemical, small-molecule microarray, 635/667 nm fluorescence, primary screen (AID 1120); conditions: higher = more signal;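 further: probe is a biotin-tagged antibody raised against NOTCH3 rather than NOTCH3 protein; score merges spot fluorescence near 667 nm with spot signal to noise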
[14] = probe aNOTCH2 binding on compound microarray – biochemical, small-molecule microarray, 635/667 nm fluorescence, primary screen (AID 1121); conditions: higher = more signal;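 further: score merges feature fluorescence read at 667 nm with its signal to noise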
[15] = target: Carbonic anhydrase 2 (Homo sapiens) (UniProt P00918); assay: compounds binding carbonic anhydrase 2 – biochemical, small-molecule microarray, Alexa647-labelled CAII, profiling panel (AID 1122); conditions: CAII-A647 binding fluorescence, higher = more signal
[16] = COS7 lysate on small-molecule microarray, probe aHis, 635 nm (AID 1123); conditions: COS7 cell lysate, fluorescence, higher = more signal;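 further: z-score combines 667nm fluorescence intensity with signal-to-noise per printed compound spot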
[17] = probe aLAP1 signal on lysate-treated microarray – cell lysate, small-molecule microarray, COS7 lysate, primary screen (AID 1124); conditions: probe aLAP1, fluorescence, higher = more signal;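 further: lysate comes from COS7 cells expressing LAP1 and is applied at 0.3 µg/mL; score merges spot fluorescence near 667 nm with signal-to-noise over triplicate slides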
[18] = system: Sam68 (KHDRBS1); assay: compounds binding KHDRBS1 protein – biochemical, small-molecule microarray, 635 nm fluorescence, primary screen (AID 1125); conditions: higher = more signal;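 further: score merges 667 nm channel intensity with signal to noise over triplicate slides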
[19] = system: Chordin-like protein 2 (CHRDL2); assay: compounds binding chordin-like 2 – biochemical, small-molecule microarray, 635 nm fluorescence, primary screen (AID 1126); conditions: fluorescence 635 nm, higher = more signal;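 further: printed compound slides probed with Chrdl2 protein at 4 µg/mL for 1 h at 4 C; score merges 667 nm emission intensity with signal to noise over three replicate slides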
[20] = target: Concanavalin-A (Canavalia ensiformis) (UniProt P02866); assay: compounds binding concanavalin A lectin – biochemical, small-molecule microarray, Alexa647 label, 635 nm, artefact control for SMM control protein annotation, primary screen (AID 1127); conditions: ConA-A647 binding fluorescence, higher = more signal;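 further: z combines 667 nm emission intensity with signal-to-noise across three replicate slides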
Concanavalin-A (Canavalia ensiformis), sequence (P02866 whole entry, looked up): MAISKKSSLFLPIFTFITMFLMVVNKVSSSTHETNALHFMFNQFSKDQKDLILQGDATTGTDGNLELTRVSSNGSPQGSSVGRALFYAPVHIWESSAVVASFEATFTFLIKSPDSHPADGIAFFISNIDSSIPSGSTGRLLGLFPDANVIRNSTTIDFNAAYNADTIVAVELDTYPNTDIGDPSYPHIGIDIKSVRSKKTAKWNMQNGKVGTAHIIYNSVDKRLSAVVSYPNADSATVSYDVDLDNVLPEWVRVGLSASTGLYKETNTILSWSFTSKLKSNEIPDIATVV

Albumin (Bos taurus), sequence (P02769 whole entry, looked up): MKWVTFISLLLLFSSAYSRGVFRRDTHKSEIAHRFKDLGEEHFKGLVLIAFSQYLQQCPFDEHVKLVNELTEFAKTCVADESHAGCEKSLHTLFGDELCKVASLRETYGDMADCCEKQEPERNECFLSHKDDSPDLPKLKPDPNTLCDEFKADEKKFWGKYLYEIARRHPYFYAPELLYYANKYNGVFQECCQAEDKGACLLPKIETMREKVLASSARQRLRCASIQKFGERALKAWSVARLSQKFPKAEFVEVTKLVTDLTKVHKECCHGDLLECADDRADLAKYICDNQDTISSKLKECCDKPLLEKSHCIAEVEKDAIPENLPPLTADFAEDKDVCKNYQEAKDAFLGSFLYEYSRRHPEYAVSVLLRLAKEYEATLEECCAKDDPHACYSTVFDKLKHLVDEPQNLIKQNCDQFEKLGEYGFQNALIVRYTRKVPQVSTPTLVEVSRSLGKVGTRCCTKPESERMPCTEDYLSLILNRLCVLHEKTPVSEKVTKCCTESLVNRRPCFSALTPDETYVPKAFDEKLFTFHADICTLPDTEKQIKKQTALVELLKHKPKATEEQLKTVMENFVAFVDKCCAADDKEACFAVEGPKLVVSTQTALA
Alpha-bungarotoxin (Bungarus multicinctus), sequence (P60615 whole entry, looked up): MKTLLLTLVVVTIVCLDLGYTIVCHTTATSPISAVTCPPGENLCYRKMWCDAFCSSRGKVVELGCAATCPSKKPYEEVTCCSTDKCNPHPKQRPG
Left-right determination factor 2 (Homo sapiens), sequence (O00292 whole entry, looked up): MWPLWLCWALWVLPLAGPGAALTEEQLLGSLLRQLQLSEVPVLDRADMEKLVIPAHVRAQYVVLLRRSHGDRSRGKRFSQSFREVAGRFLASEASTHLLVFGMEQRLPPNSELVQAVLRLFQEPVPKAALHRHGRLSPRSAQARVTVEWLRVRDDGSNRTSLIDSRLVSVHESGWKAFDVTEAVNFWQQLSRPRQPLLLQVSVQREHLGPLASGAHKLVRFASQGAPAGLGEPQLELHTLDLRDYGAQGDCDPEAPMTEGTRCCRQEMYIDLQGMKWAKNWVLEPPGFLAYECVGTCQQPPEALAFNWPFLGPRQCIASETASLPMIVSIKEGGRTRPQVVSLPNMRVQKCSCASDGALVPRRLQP
Torsin-1A-interacting protein 1 (Homo sapiens), sequence (Q5JTV8 whole entry, looked up): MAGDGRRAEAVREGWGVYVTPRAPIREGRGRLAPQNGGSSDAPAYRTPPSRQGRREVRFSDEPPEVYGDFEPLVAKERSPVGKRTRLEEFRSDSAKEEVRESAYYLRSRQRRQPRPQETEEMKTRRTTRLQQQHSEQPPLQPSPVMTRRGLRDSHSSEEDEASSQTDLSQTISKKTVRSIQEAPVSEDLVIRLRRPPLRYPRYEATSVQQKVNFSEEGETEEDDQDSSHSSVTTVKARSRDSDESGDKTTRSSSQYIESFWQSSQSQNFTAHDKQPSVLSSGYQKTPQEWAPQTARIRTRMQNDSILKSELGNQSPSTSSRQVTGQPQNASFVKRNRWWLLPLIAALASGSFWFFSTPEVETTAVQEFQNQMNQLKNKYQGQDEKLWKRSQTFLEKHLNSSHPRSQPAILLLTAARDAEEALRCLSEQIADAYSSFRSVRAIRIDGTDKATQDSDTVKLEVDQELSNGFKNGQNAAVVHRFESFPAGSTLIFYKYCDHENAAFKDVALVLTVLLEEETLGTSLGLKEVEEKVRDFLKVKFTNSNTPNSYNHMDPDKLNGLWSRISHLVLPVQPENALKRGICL

CC(=O)OC[C@H]1O[C@H](CC=NOC[C@@H](C)[C@H](OCc2ccccc2)C(C)C)C=C[C@@H]1OC(C)=O
composite z-score [1]: 0.16 | z-score [2]: -0.854 | composite z-score [3]: 0.455 | composite z-score [4]: -0.47 | composite z-score [5]: -0.499 | composite z-score [6]: 0.0437 | composite z-score [7]: -0.186 | composite z-score [8]: -0.526 | composite z-score [9]: -0.698 | composite z-score [10]: -0.164 | composite z-score [11]: -0.428 | composite Z-score [12]: 0.156 (inactive) | composite z-score [13]: -0.0773 | composite z-score [14]: -0.11 | composite z-score [15]: -0.253 | composite z-score [16]: 0.043 | composite z-score [17]: -0.223 | composite z-score [18]: 0.377 | composite z-score [19]: 0.186 | composite z-score [20]: -0.182

CCc1cc2c(nc1CC)CCN(CCC(C)=NOC(C)CN1CCCc3nc(C)c(C)cc31)C2 (stereo not given)
composite z-score [1]: 1.13 | z-score [2]: -2.1 | composite z-score [3]: 0.482 | composite z-score [4]: 0.276 | composite z-score [5]: -0.544 | composite z-score [6]: 0.245 | composite z-score [7]: 1.38 | composite z-score [8]: 0.774 | composite z-score [9]: 0.849 | composite z-score [10]: 1.21 | composite z-score [11]: 0.263 | composite Z-score [12]: 1.74 (inactive) | composite z-score [13]: 0.724 | composite z-score [14]: 0.271 | composite z-score [15]: 0.461 | composite z-score [16]: 1.18 | composite z-score [17]: 0.0412 | composite z-score [18]: 1.29 | composite z-score [19]: 0.726 | composite z-score [20]: 0.952

CC(=O)OC[C@H]1O[C@@H](ON=C[C@@H](C)[C@H](OCc2ccccc2)C(C)C)[C@H](OC(C)=O)[C@@H](OC(C)=O)[C@@H]1OC(C)=O
composite z-score [1]: 0.162 | z-score [2]: -0.518 | composite z-score [3]: 0.619 | composite z-score [4]: 0.336 | composite z-score [5]: -0.815 | composite z-score [6]: -0.0754 | composite z-score [7]: -0.19 | composite z-score [8]: -0.144 | composite z-score [9]: -0.563 | composite z-score [10]: 0.226 | composite z-score [11]: -0.25 | composite Z-score [12]: 0.0474 (inactive) | composite z-score [13]: -0.0672 | composite z-score [14]: -0.159 | composite z-score [15]: -0.934 | composite z-score [16]: -0.0857 | composite z-score [17]: -0.246 | composite z-score [18]: 0.96 | composite z-score [19]: -0.838 | composite z-score [20]: 0.468
